From PubChem BioAssay AID588765 (NMMLSC, 2011)
Several values for one entry are separate records, joined by “and”; a condition that tells them apart may be missing. Equal values may be shown once. Screen size: about 1,100 compounds; fewer than 10 were called active.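 The calls were made as follows: active = percent response below a set limit in fluorescence channel 1 and below 50% in channel 8; inactive = the rest.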 Only a sample is shown.

assay: compound fluorescence in dual-transfected Am2.2 cells, confirmation, artefact control for beta2AR agonist internalization project, cell-based, FAP fluorogen, flow cytometry, cherry pick 1 (AID 588765); details: fluorescence counterscreen, at 10 µM, stronger effect = lower value; percent response FL8: measured here: FL8 channel fluorescence;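 also: low percent response here flags compound autofluorescence meaning a false positive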

| SMILES | percent response FL1 | percent response FL8 |
| --- | --- | --- |
| O=C1C(=O)N(CC2COc3ccccc3O2)c2ccccc21 (configuration not stated) | 108% (inactive) | 112% |
| COc1ccc(-n2nc3c(N4CCC(C(=O)NCc5ccccc5)CC4)nnc(C)c3c2C)cc1 | 130% (inactive) | 115% |
| CCCOc1ccc(C(=O)C(CCC(CNCC)C(=O)c2ccc(OCCC)cc2)CNCC)cc1 (configuration not stated) | 82.8% (inactive) | 76.7% |
| O=C(NCCCn1ccnc1)C1CCCN(S(=O)(=O)c2cc(Cl)ccc2Cl)C1 (configuration not stated) | 8.86% (inactive) | 109% |
| COc1cc(C#Cc2ccc3cc(CCCO)oc(=O)c3c2)cc(OC)c1 | 92.6% (inactive) | 102% |
| CCCCCCCCCCOC(=O)Cn1c(COc2ccc(C)cc2)[n+](C)c2ccccc21 | 120% (inactive) | 113% |
| CC(=O)c1ccc(NC(=O)c2ccc3c(Cl)c4c(nc3c2)CCCC4)cc1 | 52.7% (inactive) | 89.7% |
| CCOC(=O)c1ccc(NC(=O)Cn2nnc(-c3ccc(C)cc3)n2)cc1 | 12.2% (inactive) and 8.97% (inactive) | 98.7% and 110% |
| O=S(=O)(Nc1ccc2[nH]ncc2c1)c1ccccc1Cl | 86% (inactive) | 87.7% |
| COc1ccc(C(CCNCc2ccccc2F)c2ccc(F)cc2)cc1 (configuration not stated) | 101% (inactive) | 110% |
| Cc1cc(S(=O)(=O)N2CCOCC2)ccc1OCC(=O)Nc1cccc(C(F)(F)F)c1 | 97.5% (inactive) | 108% |
| CC(CCc1ccccc1)NCC(O)c1cccc([N+](=O)[O-])c1 (configuration not stated) | 120% (inactive) | 128% |
| CCOc1ccc(NC(=O)COc2ccc(S(=O)(=O)N3CCCC3)cc2)cc1 | 109% (inactive) | 101% |
| CCCN(CCc1ccccc1)C1CCc2c(O)cccc2C1 (configuration not stated) | 103% (inactive) | 98.5% |
| Oc1ccc(N=Cc2sc3ccccc3c2Cl)cc1 | 99.5% (inactive) | 93.9% |
| O=C(Nc1ccc2c(c1)OCCO2)C(c1ccc(F)cc1)N1CCCCC1 (configuration not stated) | 114% (inactive) | 111% |
| CSc1ccc(CCNC(=O)C2CCN(c3nnc(-n4cccc4)s3)CC2)cc1 | 45.7% (inactive) | 94.2% |
| N#Cc1cccc(NC(=O)COC(=O)c2ccccc2C(=O)c2ccc(Cl)c([N+](=O)[O-])c2)c1 | 100% (inactive) | 89% |

| SMILES | percent response FL1 | percent response FL8 |
| --- | --- | --- |
| CC(=O)Nc1ccc(CN2CCC(Oc3ccc(C(=O)N4CCCC4)cc3)CC2)cc1 | 109% (inactive) | 109% |
| COc1ccc(S(=O)(=O)N2CCCC(C(=O)Nc3ccc(NC(=O)c4ccccn4)cc3)C2)cc1 (configuration not stated) | 45.3% (inactive) | 95.6% |
| CC(=O)Nc1ccc(Nc2c3ccccc3nc3ccccc23)cc1 | 68.8% (inactive) | 126% |
| C=CCNC(=S)N/N=C/c1ccc(C)s1 | 100% (inactive) | 93.3% |
| CCN1CCC2(CC1)N=C(c1ccc(F)cc1)C(=S)N2C(=O)c1ccc(C)cc1 | 98.4% (inactive) | 96.3% |
| Cc1ccc(Cl)cc1NC(=O)CN1CCN(S(=O)(=O)N2CCOCC2)CC1 | 99.8% (inactive) | 93.1% |
| CSc1ccc(CNC(=O)c2ccc(NC(=O)C3=CSCCO3)cc2)cc1 | 16.2% (inactive) | 99.4% |
| Cc1ccc(Sc2cc(N3CCOCC3)nc(-c3ccccc3)n2)cc1 | 29.8% (inactive) | 111% |
| COc1ccc(OC)c(NC(=O)c2sc3nc(C)cc(C)c3c2N)c1 | 45.6% (inactive) | 111% |
| CC(=O)c1cccc(NC(=O)COc2ccc(S(=O)(=O)N3CCOCC3)cc2)c1 | 112% (inactive) | 104% |
| CCOc1ccccc1N1C(=O)CC(Sc2nccc(C)n2)C1=O (configuration not stated) | 100% (inactive) | 97.2% |
| O=C(C1CCN(c2nnc(-n3cccc3)s2)CC1)N1CCc2ccccc2C1 | 128% (inactive) | 104% |
| COc1ccc2c(c1OC)C(=O)OC2Nc1nc(-c2ccccc2)cs1 (configuration not stated) | 104% (inactive) | 92.1% |
| OC(CNCc1ccc(Cl)c(Cl)c1)c1ccccc1 (configuration not stated) | 106% (inactive) | 113% |
| COc1ccc(OC)c(S(=O)(=O)N(C)CC(=O)N2CCN(c3ccccc3)CC2)c1 | 95.4% (inactive) and 98.5% (inactive) | 99.7% and 105% |
| CCOc1ccccc1NC(=O)COc1ccc(S(=O)(=O)N2CCCC2)cc1 | 110% (inactive) | 107% |
| COc1ccc(-c2ccnc(SCC(=O)N3CCOCC3)n2)cc1 | 103% (inactive) | 100% |
| Cc1ccc(OCC(=O)Nc2ccc(-c3nc4ncccc4o3)cc2)cc1 | 13.3% (inactive) and 14.1% (inactive) | 113% and 112% |
